ALDH1A1 inh – ALDH1A1 (human) enzyme inhibition | 7.3% of 220,000 active | Purified ALDH1A1, NADH fluorescence, propionaldehyde substrate | P00352 | Potency, µM (doses to about 75.3 µM), usual class: inhibitors; active = well fitted inhibition curve with a large enough effect, not every such curve was filed as active; inconclusive = small, poorly fitted or top-dose-only effect, or another doubt; inactive = no such curve, though single readings can be large or run the other way
IMPase Li inh – cell-permeable IMPase inhibitors with lithium potentiation; AID 1457; CHO-M1 cells, IP1 TR-FRET (IP-One), carbachol + lithium; Potency, µM (highest dose often 59.4 µM), most hits filed as inhibitors; 0.35% of 210,000 active;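 also: IP1 builds up when IMPase is blocked and the TR-FRET signal falls; nearly all actives have a fitted effect of over 50% in size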
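Lithium-sensitised IP1 accumulation assay; M1-expressing CHO cells treated 30 min at 37C with compound. Competitive antibody detection by time-resolved FRET followed a 10 min room-temperature lysis step.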
ALOX12 inhib – 12-hLO (ALOX12) enzyme inhibition | purified 12-hLO, xylenol orange hydroperoxide absorbance | P18054 | Potency, µM (highest dose often 57.1 µM), usual class: inhibitors | 0.12% of 150,000 active | AID 1452; also: nearly all actives have a fitted effect of over 55% in size
Target sequence (P18054 whole entry, looked up): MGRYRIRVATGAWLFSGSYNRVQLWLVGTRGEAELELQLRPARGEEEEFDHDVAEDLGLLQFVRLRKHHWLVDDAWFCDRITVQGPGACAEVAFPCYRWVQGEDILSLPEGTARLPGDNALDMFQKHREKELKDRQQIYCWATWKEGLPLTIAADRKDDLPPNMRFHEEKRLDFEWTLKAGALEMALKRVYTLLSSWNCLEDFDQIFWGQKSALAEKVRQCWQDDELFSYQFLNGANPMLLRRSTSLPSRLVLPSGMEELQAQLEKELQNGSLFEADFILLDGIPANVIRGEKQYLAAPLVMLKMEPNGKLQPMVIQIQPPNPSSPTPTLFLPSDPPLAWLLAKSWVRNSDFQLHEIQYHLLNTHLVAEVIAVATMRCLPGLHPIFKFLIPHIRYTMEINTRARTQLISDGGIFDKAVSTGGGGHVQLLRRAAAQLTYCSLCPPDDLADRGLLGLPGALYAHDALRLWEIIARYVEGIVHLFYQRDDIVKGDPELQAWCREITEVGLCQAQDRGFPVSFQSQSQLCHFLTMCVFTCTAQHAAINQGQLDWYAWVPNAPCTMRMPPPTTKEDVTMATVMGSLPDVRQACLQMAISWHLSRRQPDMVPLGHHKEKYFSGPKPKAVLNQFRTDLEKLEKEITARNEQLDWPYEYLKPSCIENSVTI
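Lipoxygenase turnover measured by absorbance at 573 and 405 nm after Fe-XO development. Human 12hLO 150 nM, arachidonate 40 uM, pH 7.0 Hepes buffer with detergent; 15 min compound preincubation, 30 min reaction.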
HPGD block – blocks human HPGD enzyme activity. purified HPGD, NADH fluorescence kinetic, PGE2 substrate. AID 894. Potency, µM, actives largely listed as inhibitors. 4.3% of 150,000 active; active = well fitted inhibition curve with a large enough effect, not every such curve was filed as active; inconclusive = small, poorly fitted or top-dose-only effect, or another doubt; inactive = no such curve, though single readings can be large or run the other way
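20 nM HPGD preincubated 15 min at room temperature with compound in 50 mM Tris-HCl pH 8, 0.01% Tween 20. Started with 1 mM NAD+ and 30 uM prostaglandin E2; NADH fluorescence (360/450 nm) read 5 times over 30-s intervals, last minus first.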
PNC inhibitor – perinucleolar compartment assembly inhibition | activity change (PNC), negative = inhibition, % at 10 µM | PC3M PTB-GFP, PNC prevalence imaging, 16 h; stronger effect = lower value | 3.1% of 140,000 active;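 active = readout at or below -70, meaning at least 70% loss of cells showing the perinucleolar compartment, a nuclear body marking cancer cells; inconclusive = readout between -30 and a set limit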
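PC3M cells stably expressing PTB-GFP, 750–1000 cells/well, treated 16 h at 37 °C with compound (23 nl of library stock), in duplicate. After paraformaldehyde fixation and Hoechst stain, imaged at 20x; PNC prevalence scored by image analysis.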
IMPase inh – membrane-permeable compound that blocks inositol monophosphatase; 120,000 tested, under 10 active; inhibition (IP1 accumulation), % at 46.1 µM; CHO-M1 cells, IP1 accumulation, HTRF TR-FRET ratio; AID 901; active = well fitted curve in the direction sought with a large enough effect in the signal ratio, not every such curve was filed as active; inconclusive = small, poorly fitted or top-dose-only effect, or a change in a side signal; inactive = no such curve, though single readings can be large or run the other way; the % refers to the signal ratio;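 also: cells stimulated with carbachol in lithium chloride buffer; higher means more IMPase inhibition seen as more IP1 and lower FRET ratio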
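Seeded CHO-M1 cells were dosed with compound at up to 46 uM, stimulated with carbachol for 30 min, then lysed in IP-One detection reagents. Higher IP1 lowers the TR-FRET signal.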
Hits are given with their value; . = inactive; ? = inconclusive; / = no result given; [ ] = remark or other dose. Hits are enriched below; roughly 11% of the tested compounds scored in any of these assays. Unless noted, calls follow the shape of the dose curve; as a rule, active = well fitted curve in the direction sought with a large enough effect; inconclusive = small, poorly fitted or top-dose-only effect, or another doubt; inactive = no such curve, though single readings can be large; an effect the other way counts as inactive or inconclusive.

SMILES	ALDH1A1 inh	IMPase Li inh	ALOX12 inhib	HPGD block	PNC inhibitor	IMPase inh
CCOC(=O)N1CCC(N2CC34C=CC(O3)C(C(=O)Nc3ccc(F)cc3)C4C2=O)CC1 (stereo not drawn)	.	.	.	.	.	.
Cc1nc(SC2CC(=O)N(c3ccccc3)C2=O)nc2c1CCCC2 (stereo not drawn)	.	.	.	.	?	.
CCOc1ccccc1NC1=C(Cl)C(=O)N(c2ccc(OC)cc2)C1=O	.	.	.	.	.	/
O=C(COC(=O)c1c2c(nc3ccccc13)CCCC2)Nc1ccc2c(c1)OCO2	8.91µM	.	.	.	?	.
Cn1c(SCC(=O)NCC2CCCO2)nnc1-c1c[nH]c2ccccc12 (stereo not drawn)	.	.	.	.	.	.
COc1cccc(-c2nnc(SCC(=O)N3CCCc4ccccc43)o2)c1	7.9µM	.	.	28µM	?	.
CN(C)c1ccc(C(=O)c2ccc(N(C)C)c3ccccc23)cc1	.	.	.	.	-103	.
O=C(c1csc2c1CCCC2)N1CCN(c2ccccc2)CC1	.	.	.	.	-80.0	.
Cc1ccc(S(=O)(=O)Oc2ccccc2/C=C2\SC(=O)NC2=O)cc1	12.6µM	.	/	/	/	/
COC(=O)c1ccc2c(c1)S(=O)(=O)NC(=NCc1ccco1)S2	.	.	.	14.1µM	.	.
COc1ccc(OC)c(C2C(C#N)=C(N)Oc3cc(C)n(Cc4ccccn4)c(=O)c32)c1 (stereo not drawn)	.	.	.	.	.	.
CCCCOC(=O)C1=C(C)NC2(O)c3ccccc3C(=O)C12O (stereo not drawn)	8.9µM	.	.	.	.	.
C=CCNC(=O)/C(C#N)=C/c1ccc(OS(=O)(=O)c2ccc(C)cc2)c(OC)c1	25.1µM	.	.	28.2µM	.	/
CO[C@]1(NC(=O)[C@H](C(=O)O)c2ccc(O)cc2)C(=O)N2C(C(=O)O)=C(CSc3nnnn3C)CO[C@H]21	.	.	.	.	/	.
S=C(NC1CCCCC1)c1ccc2c(c1)OCO2	?	.	.	20µM	.	.
CCn1c(C)nc2cc(C(=O)N=Nc3c(O)[nH]c4ccccc34)ccc21	.	.	.	.	-92.6	/
COCCN(Cc1ccccc1)C(=S)Nc1ccc(Cl)cc1	.	.	/	/	/	/
CCCCn1nnnc1SCC(=O)Nc1ccc(F)cc1	?	.	.	.	.	.
O=C1NN(c2ccc(F)c(Cl)c2)C(=O)/C1=C\c1cccc(OC(=O)c2cccs2)c1	?	.	?	10µM	.	.
Cc1cc(C)c(S(=O)(=O)NCCc2cc3cc(C)c(C)cc3[nH]c2=O)c(C)c1	/	/	/	/	/	.
CCOC(=O)c1ccc(NC(=S)NN2CCN(C)CC2)cc1	.	.	/	/	/	/
COCCN=C1OC(=O)N2C(=O)C3=C4C(C[C@H]5C(=O)N(CC(=O)OC)C(=O)[C@H]5[C@H]4[C@@]12Cc1ccccc1)[C@H]1C(=O)N(CC(=O)OC)C(=O)[C@H]1[C@H]3C (stereo partly drawn)	.	.	.	.	/	/
CCOC(=O)C1=C(Nc2ccccc2)CC(C)(O)C(C(=O)OCC)C1c1ccc(Cl)cc1 (stereo not drawn)	.	.	.	.	.	/
O=C(O)CS(=O)(=O)CC(=O)NCc1cccc(C(F)(F)F)c1	.	.	/	/	/	/
Cc1cc(NC(=O)CN2CC(C)OC(C)C2)n(-c2nc3ccccc3s2)n1 (stereo not drawn)	.	.	.	.	-99.2	.
SMILES	ALDH1A1 inh	IMPase Li inh	ALOX12 inhib	HPGD block	PNC inhibitor	IMPase inh
Cc1cc(C)nc(/N=c2/ssnc2Cl)c1	3.98µM	.	.	12.6µM	.	.
CCCCc1nc2c(c3c1C[C@H](C)OC3)CN(C(=O)Nc1ccc(OC)cc1)CC2	.[13.5 µM]	.	.[11.4 µM]	.	/	/
COCCCNC(=O)CN(c1cccc(Cl)c1)S(C)(=O)=O	2µM	.	.	.	?	.
COC(=O)c1ccc2nc(Nc3nc4c(F)cc(F)cc4s3)sc2c1	?	.	.	?	-100	/
COc1cc2c(cc1NC(=O)c1ccccc1C)n(C)c(=O)n2C	/	/	/	/	/	.
COc1ccc(N2CCN(C(=O)CSc3nnc(Cn4nnc5ccccc54)n3C)CC2)cc1	14.1µM	.	.	.	?	.
COc1ccc(OCc2nnc(SCC(=O)N3CCOCC3)o2)cc1	.	.	/	/	/	/
O=C1c2ccccc2-c2onc3ccc(NCc4ccco4)c1c23	?	.	.	.	.	?
COc1ccc(C)cc1NC(=O)Cn1cnc2sc(C)c(S(=O)(=O)N3CCOCC3)c2c1=O	.	.	.	.	-100	.
COc1ccccc1C(=O)NC1(C(F)(F)F)C(=O)Nc2c1c(=O)[nH]c(=O)n2CCc1ccccc1 (stereo not drawn)	/	/	/	/	/	.
COc1ccc(NC(=O)N2CC[C@@]3(CCCN(S(C)(=O)=O)C3)C2)cc1	.	.	.	.	/	/
COc1ccc(CCNC(=O)C2CCN(S(C)(=O)=O)CC2)cc1	16µM	.	.	.	.	.
CC(=O)NCc1c(I)c(NC(C)=O)c(I)c(C(=O)O)c1I	.	.	.	.	/	/
Cc1nc(N)sc1C(=O)NN	25.1µM	/	/	/	/	/
Cc1nc2ccc(NC(=O)/C=C/C(=O)O)cc2nc1C	?	.	/	/	/	/
CCOC(=O)c1c(Nc2ccccc2N)cc(C)nc1C	.	.	.	.	-106.5	.
O=C(CSc1nc2[nH]ncc2c(=O)n1-c1ccccc1Cl)N1CCCC1	31.6µM	.	/	/	/	/
COc1cccc(C(=O)Nc2ccc(NC(C)=O)cn2)c1	.	.	.	.	-116	?
COc1cccc(C2C(C(=O)c3cccs3)=C(O)C(=O)N2CCCn2ccnc2)c1OC (stereo not drawn)	?	.	.	.	-96	.
CS(=O)(=O)Nc1ccc(Br)cc1C(=O)c1ccccc1	.	.	.	.	-84	.
COc1cccc(CNc2ccc3c(c2)CCC3)c1	13µM	.	.	.	.	.

Source: PubChem
